Drawing on PubChem BioAssay (NCATS), this text covers Potency, outcome and activity change, negative = inhibition for 14 compounds.

Several values for one entry are separate records, joined by “and”; a condition that tells them apart may be missing. Identical values can stand only once. Inconclusive results are not listed. Values without a mark were called inactive. Activity calls are given as the source filed them. Unless noted, the call rests on the fitted dose curve; in most records, active means well fitted curve in the direction sought with a large enough effect; inconclusive means small, poorly fitted or top-dose-only effect, or another doubt; inactive means no such curve, though single readings can be large; an effect the other way counts as inactive or inconclusive.

The nature of assay [1]: Primary qHTS for inhibitors of La Crosse Virus (LACV) - induced cell death in SH-SY5Y cells (AID 1508616).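 Further: top concentration of the series differs between compounds; 0% = infected DMSO wells and 100% = uninfected DMSO wells; higher means more rescue of cells from virus-induced death.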 Summed up:
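Luminescent ATP readout (ATPLite 1step, 5 min room temperature) measured rescue from LACV-induced death after 6 days of infection at 0.01 MOI; normalized to infected DMSO wells and uninfected DMSO wells.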
On the technique in general: In qHTS, concentration-response curves come from the screen itself.

The target in assay [2] is Cytochrome P450 2D6 (Homo sapiens) (UniProt P10635). Briefly: Cytochrome P450 family 2 subfamily D member 6 (CYP2D6) small molecule antagonists: luciferase biochemical (cell-free) qHTS assay (AID 1645840; active means well fitted curve in the direction sought with a large enough effect in the repeat runs; an effect the other way counts as inactive or inconclusive; further: nearly all actives have a fitted effect of over 55% in size; further: potency means the concentration at half of the fitted maximal effect; on activity change, negative = inhibition: series mostly up to about 57 µM; on the % scale 0 is the no-effect control and ±100 the full control effect). Summed up:
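P450-Glo luminescent screen: recombinant CYP2D6 enzyme–proluciferin substrate mix preincubated with compound 10 min at room temperature, then NADPH regeneration added for 1 h at room temperature. Detection reagent added for 20 min; luciferin light read as relative luminescence units.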

The target in assay [3] is Cytochrome P450 2C9 (Homo sapiens) (UniProt P11712). Briefly: Cytochrome P450 family 2 subfamily C member 9 (CYP2C9) small molecule antagonists: luciferase biochemical (cell-free) qHTS assay (AID 1645842; active means well fitted curve in the direction sought with a large enough effect in the repeat runs; an effect the other way counts as inactive or inconclusive; further: series mostly up to about 57 µM; on the % scale 0 is the no-effect control and ±100 the full control effect; nearly all actives have a fitted effect of over 55% in size). Summed up:
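Luminescence, after 20 min with luciferin detection reagent, reflected CYP2C9 turnover during a 1 h NADPH-driven reaction at 37C. Enzyme-substrate mix contained 0.4% bovine serum albumin and was preincubated with compound 10 min at room temperature.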

Assay [4] can be described thus: Primary qHTS for inhibitors of nuclear receptor binding SET domain protein 2 (NSD2) in an isogenic RCH-ACV NSD2 p.E1099K mutant (9B) (AID 1645876). Further: nearly all actives have a fitted effect of over 70% in size. Further: potency means the concentration at half of the fitted maximal effect.
Assay [5] in a line: Primary qHTS for small molecule stabilizers of the endoplasmic reticulum resident proteome: Secreted ER Calcium Modulated Protein (SERCaMP) assay (AID 1508630). Further: on the % scale 0 is the no-effect control and ±100 the full control effect. Summed up: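 GLuc-SERCaMP-expressing SH-SY5Y cells, pretreated 16 h with compound, are challenged with thapsigargin to empty ER calcium stores; after 4 h, coelenterazine is added directly to the medium and luminescence is imaged.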

In assay [6] the target is Calcium and integrin-binding protein 1 (Homo sapiens) (UniProt Q99828). The assay is described as follows: Primary qHTS for Identification of Calcium Integrin Binding Protein 1 (CIB1) Competitor (AID 1508620). Further: top concentration of the series differs between compounds; on the % scale 0 is the no-effect control and ±100 the full control effect. In short, it runs like this: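 Fluorescence polarization competition: GST-tagged CIB1 (1 uM final) preincubated with compound 15 min at room temperature, then FITC-labelled alphaIIb peptide (100 nM final) added. After 15 min at room temperature, polarization read at Ex 480/Em 540.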

Assay [7] is described as follows: Primary qHTS for inhibitors of nuclear receptor binding SET domain protein 2 (NSD2) in an RCH-ACV wild type WT cells (2C) (AID 1645877). Further: nearly all actives have a fitted effect of over 70% in size. Further: potency means the concentration at half of the fitted maximal effect.
A short description of assay [8]: A High-Content qHTS Against Drug Library for the Identification of Small Molecules that Inhibit DYT1 Early Onset Primary Dystonia-Associated Cell Pathology (AID 1645839; calls by dose curve; further: potency means the concentration at half of the fitted maximal effect). In short, it runs like this: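 Flp-In T-REx 293 cells with tetracycline-inducible EGFP-delE hTOR1A (WT EGFP-hTOR1A as reference), 800 cells/well; compound added with tetracycline, 48 h at 37 C. Fixed, permeabilized cells imaged; %pathology (punctate TorsinA) primary, cell count counterscreen.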

Assay [9] has as its target Rap guanine nucleotide exchange factor 3 (Homo sapiens) (UniProt O95398). Briefly: Confirmatory qHTS for antagonist of cAMP-regulated guanine nucleotide exchange factor 3 (EPAC1) (AID 1645880). Further: nearly all actives have a fitted effect of over 55% in size. Further: potency means the concentration at half of the fitted maximal effect. In short, it runs like this: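 Nucleotide exchange uses 100 nM EPAC1, 250 nM RAP1B-BODIPY-GDP and 50 uM GDP, with compounds in a concentration-titration series. After 5 min at room temperature, fluorescence (480 nm ex/540 nm em) is read every 5 min for 30 min. Data are normalized to control ATA and DMSO.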

For assay [10] the target is unchanged. The assay is described as follows: Confirmatory qHTS for agonist of cAMP-regulated guanine nucleotide exchange factor 3 (EPAC1) (AID 1645881).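 Further: EPAC1 catalysed release of BODIPY-GDP from Rap1B seen as fluorescence loss; 100% = effect of cAMP agonist control; nearly all actives have a fitted effect of over 75% in size.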
Assay [11] has as its target Rap guanine nucleotide exchange factor 4 (Homo sapiens) (UniProt Q8WZA2). The assay is described as follows: Confirmatory qHTS for agonist of cAMP-regulated guanine nucleotide exchange factor 4 (EPAC2) (AID 1645884). Further: nearly all actives have a fitted effect of over 65% in size. Further: potency means the concentration at half of the fitted maximal effect.
Assay [12] shares this target. The assay is described as follows: Confirmatory qHTS for antagonist of cAMP-regulated guanine nucleotide exchange factor 4 (EPAC2) (AID 1645885). Further: nearly all actives have a fitted effect of over 25% in size. Further: potency means the concentration at half of the fitted maximal effect. On activity change, negative = inhibition: on the % scale 0 is the no-effect control and ±100 the full control effect.
The target in assay [13] is Rap guanine nucleotide exchange factor 3 (Homo sapiens) (UniProt O95398). Briefly: Counterscreen qHTS for antagonist of cAMP-regulated guanine nucleotide exchange factor 3 (EPAC1) (AID 1645888).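 Further: fluorescence loss as bound BODIPY-GDP is released from Rap1B; % of control where 0% means no effect.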 In short, it runs like this:
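Rap1B–BODIPY-GDP (250 nM) with 50 uM GDP; compounds pin-transferred to 9.74 nM–152 uM final (activator) or from 7.32 nM upwards (inhibitor). Fluorescence Ex/Em 480/540 nm read at 5 and 30 min, then after adding cAMP or buffer, at room temperature.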
For orientation: The purpose of a counterscreen is to sort out artefacts and off-target activity.

Chain of Cytochrome P450 2C9 (Homo sapiens) (P11712 whole entry, looked up): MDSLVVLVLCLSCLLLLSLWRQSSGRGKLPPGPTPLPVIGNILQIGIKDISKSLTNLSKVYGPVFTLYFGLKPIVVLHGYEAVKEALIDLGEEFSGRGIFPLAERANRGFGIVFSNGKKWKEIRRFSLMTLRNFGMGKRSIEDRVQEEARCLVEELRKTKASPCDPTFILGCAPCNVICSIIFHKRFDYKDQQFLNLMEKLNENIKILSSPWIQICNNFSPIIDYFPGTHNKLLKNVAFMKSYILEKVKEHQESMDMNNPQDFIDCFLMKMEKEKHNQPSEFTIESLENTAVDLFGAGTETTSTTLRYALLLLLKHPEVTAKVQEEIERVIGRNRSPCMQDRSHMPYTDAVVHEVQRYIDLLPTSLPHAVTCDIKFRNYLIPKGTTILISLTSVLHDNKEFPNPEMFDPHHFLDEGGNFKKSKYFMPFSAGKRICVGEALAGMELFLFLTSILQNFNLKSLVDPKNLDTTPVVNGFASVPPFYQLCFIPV
Chain of Calcium and integrin-binding protein 1 (Homo sapiens) (Q99828 whole entry, looked up): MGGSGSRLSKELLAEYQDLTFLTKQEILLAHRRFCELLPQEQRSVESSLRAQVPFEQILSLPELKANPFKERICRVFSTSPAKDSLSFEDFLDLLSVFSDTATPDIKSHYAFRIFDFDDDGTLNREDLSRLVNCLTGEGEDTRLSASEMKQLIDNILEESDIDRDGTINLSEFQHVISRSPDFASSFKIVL
Chain of Rap guanine nucleotide exchange factor 4 (Homo sapiens) (Q8WZA2 whole entry, looked up): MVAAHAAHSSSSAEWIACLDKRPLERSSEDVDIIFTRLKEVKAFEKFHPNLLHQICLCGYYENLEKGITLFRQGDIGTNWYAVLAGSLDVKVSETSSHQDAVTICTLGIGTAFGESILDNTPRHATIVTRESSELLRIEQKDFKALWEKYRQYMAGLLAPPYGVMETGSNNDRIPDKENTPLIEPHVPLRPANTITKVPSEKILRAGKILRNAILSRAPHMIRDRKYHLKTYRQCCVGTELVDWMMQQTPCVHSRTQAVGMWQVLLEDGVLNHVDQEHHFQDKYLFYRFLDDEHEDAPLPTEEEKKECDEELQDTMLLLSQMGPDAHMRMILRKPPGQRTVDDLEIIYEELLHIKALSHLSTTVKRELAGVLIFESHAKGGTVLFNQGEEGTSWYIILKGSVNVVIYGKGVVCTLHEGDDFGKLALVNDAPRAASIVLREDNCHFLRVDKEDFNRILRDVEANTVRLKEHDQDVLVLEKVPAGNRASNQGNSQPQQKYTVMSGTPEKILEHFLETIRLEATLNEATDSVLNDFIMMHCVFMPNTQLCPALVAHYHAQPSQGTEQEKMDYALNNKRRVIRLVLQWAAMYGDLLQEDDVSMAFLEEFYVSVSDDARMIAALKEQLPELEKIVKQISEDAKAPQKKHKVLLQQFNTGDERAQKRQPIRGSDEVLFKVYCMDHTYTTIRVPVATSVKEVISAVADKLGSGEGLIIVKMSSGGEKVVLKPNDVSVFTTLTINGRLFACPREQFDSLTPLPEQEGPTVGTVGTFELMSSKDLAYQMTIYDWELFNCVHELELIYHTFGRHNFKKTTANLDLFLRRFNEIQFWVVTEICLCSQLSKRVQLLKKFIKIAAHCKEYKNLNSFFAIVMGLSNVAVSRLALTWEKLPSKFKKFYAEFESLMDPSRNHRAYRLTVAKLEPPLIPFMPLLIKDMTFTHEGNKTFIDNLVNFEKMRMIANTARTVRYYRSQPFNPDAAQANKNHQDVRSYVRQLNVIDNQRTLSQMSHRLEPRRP
Chain of Cytochrome P450 2D6 (Homo sapiens) (P10635 whole entry, looked up): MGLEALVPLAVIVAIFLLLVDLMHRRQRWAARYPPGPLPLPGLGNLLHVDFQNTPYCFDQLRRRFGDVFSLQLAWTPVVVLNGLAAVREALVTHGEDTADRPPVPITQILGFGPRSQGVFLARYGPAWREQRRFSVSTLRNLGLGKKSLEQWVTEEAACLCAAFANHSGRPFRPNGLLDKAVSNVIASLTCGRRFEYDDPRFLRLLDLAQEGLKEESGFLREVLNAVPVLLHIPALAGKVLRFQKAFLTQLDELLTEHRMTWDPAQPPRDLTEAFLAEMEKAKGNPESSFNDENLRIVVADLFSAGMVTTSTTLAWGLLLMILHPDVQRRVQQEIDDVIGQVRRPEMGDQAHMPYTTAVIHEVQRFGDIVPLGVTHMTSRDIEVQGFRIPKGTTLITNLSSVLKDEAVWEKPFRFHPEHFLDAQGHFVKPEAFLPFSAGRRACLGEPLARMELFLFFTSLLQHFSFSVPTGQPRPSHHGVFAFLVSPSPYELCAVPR
Chain of Rap guanine nucleotide exchange factor 3 (Homo sapiens) (O95398 whole entry, looked up): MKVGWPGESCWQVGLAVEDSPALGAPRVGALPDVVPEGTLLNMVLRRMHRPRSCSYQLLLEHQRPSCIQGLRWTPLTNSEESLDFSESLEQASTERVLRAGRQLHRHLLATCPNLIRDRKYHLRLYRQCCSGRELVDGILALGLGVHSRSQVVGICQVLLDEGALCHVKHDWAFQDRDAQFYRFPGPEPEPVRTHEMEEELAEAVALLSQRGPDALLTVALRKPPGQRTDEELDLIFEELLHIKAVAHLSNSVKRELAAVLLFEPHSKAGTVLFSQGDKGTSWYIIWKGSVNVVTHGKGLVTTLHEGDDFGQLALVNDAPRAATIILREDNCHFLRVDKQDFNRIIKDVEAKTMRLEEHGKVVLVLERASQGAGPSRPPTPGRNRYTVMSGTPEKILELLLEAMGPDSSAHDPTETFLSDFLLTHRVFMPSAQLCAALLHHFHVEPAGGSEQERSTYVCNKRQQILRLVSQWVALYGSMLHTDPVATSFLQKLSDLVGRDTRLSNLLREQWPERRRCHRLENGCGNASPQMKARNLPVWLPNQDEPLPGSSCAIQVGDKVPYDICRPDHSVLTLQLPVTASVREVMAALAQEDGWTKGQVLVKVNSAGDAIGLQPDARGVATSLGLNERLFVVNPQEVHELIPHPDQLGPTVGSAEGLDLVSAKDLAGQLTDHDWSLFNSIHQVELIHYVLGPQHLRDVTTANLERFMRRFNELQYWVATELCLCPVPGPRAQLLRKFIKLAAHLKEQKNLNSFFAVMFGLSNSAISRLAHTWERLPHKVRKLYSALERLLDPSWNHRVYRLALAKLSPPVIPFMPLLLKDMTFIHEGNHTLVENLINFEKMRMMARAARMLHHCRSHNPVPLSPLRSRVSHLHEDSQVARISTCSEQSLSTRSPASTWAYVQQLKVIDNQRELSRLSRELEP

As to `Cc1ccc(O)c2ncccc12`, the Potency entry in assay [1], in assay [2] and in [3] was “inactive” each time. The Potency in [4] is 10.6 µM (active).

In the case of `Oc1ccc(Cl)c2cccnc12`, the Potency result in assay [1], in [5], in assay [2] and in [3] was “inactive” each time.

For `CN1C(CCl)Nc2cc(Cl)c(S(N)(=O)=O)cc2S1(=O)=O` (stereo not given), the Potency entry in assay [6], in assay [5], in [2], in [3], in [4] and in [7] was “inactive” in each case.

Regarding `O=C(CCCN1CCC(O)(c2ccc(Br)cc2)CC1)c1ccc(F)cc1`, the Potency entry in [1], in assay [5] and in assay [3] was “inactive” throughout. Further, the Potency in assay [2] was 2.75 µM (active); in assay [7], 18.8 µM (active).

With `COc1cccc2c1C(=O)c1c(O)c3c(c(O)c1C2=O)C[C@@](O)(C(C)=O)C[C@@H]3O[C@H]1C[C@H](N)[C@H](O)[C@H](C)O1`, the Potency entry in [5], in assay [3], in assay [9], in assay [11] and in assay [12] was “inactive” throughout. Further, the Potency was 1.58 µM (active) in assay [8]; 13.8 µM (active) in assay [2]; 2.7 nM (active) and 18.6 nM (active) in assay [4]; 0.0024 µM (active) in [7]. Also, the result in assay [10] was inactive. For the same compound, the activity change, negative = inhibition in assay [13] is 47.7% [at 30.8 µM].

For `O=C(O)CCCCC(=O)O`, the Potency entry in assay [1], in assay [3], in assay [4] and in assay [7] was “inactive” in each case.

As for `CCCCCCCCCCCCCCCC[N+](C)(C)CC`, the Potency result in assay [1] and in [5] was “inactive” each time. Besides, the values for the Potency in assay [2], in assay [4] and in assay [7] were 0.174 µM (active), 0.335 µM (active) and 0.299 µM (active), respectively.

With `CC(C)=CCC1C(=O)N(c2ccccc2)N(c2ccccc2)C1=O`, the Potency entry in assay [1], in [5], in assay [2] and in assay [3] was “inactive” in each case. In addition, the Potency in assay [4] was 16.8 µM (active); in [7] it was 15 µM (active).

On to `CC(=O)Nc1c(I)cc(I)c(C(=O)O)c1I`, for which the Potency entry in assay [6], in [5], in assay [8], in [3], in assay [4] and in assay [7] was “inactive” throughout. In addition, the Potency in assay [2] is 19.5 µM (active).

As for `COCc1c(C(C)C)nc(C(C)C)c(/C=C/[C@@H](O)C[C@@H](O)CC(=O)O)c1-c1ccc(F)cc1`, the Potency entry in assay [5] and in assay [2] was “inactive” throughout. Also, the Potency in [4] was 0.335 µM (active); in assay [7], 0.211 µM (active).

Take `O=c1c(-c2ccccc2)c1-c1ccccc1`: the Potency entry in assay [6], in [5] and in assay [2] was “inactive” each time.

As for `CCN(CCCCOC(=O)c1ccc(OC)c(OC)c1)C(C)Cc1ccc(OC)cc1` (stereo not given), the Potency result in assay [6], in [5], in assay [8] and in assay [3] was “inactive” throughout.

For `Cc1cc(N)c2cc(NC(=O)Nc3ccc4nc(C)cc(N)c4c3)ccc2n1`, the Potency entry in [6], in assay [5] and in assay [3] was “inactive” in each case. For the same compound, the Potency in assay [2] was 8.71 µM (active); in assay [9], 25 µM (active); in [11], 25.1 µM (active); in [12], 35 µM (active).

In the case of `CC(C)(CO)[C@@H](O)C(=O)NCCCO`, the Potency result in assay [1], in assay [2], in assay [3], in assay [4] and in assay [7] was “inactive” throughout.
